Assay results: PubChem BioAssay (NCATS)
Records with an inconclusive call do not appear. The source made the active and inactive calls. The call rests on the fitted dose curve; in most records, active means well fitted inhibition curve with a large enough effect; inconclusive means small, poorly fitted or top-dose-only effect; inactive means flat fitted curve, though single readings scatter.

What was measured:
Experiment in all cases: Cytotoxic Profiling of Annotated Libraries Using Quantitative High-Throughput Screening (AID 1296008); further: nearly all actives have a fitted effect of over 60% in size
Details in all cases: Five cell lines viability, CellTiter-Glo ATP luminescence, 48-72 h; max response: stronger effect = lower value
CRL-7250 = normal cell line; tested on: CRL-7250
Procedure, shortened: (§1)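 Cells exposed to compounds for 48 or 72 hr at 37 degrees Celsius. Viability read as ATP-coupled luminescence with CellTiter-Glo after 10 min at room temperature.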

HEK293 = tested on: HEK293
Procedure, shortened: as §1

HaCat = tested on: HaCat
Procedure, shortened: as §1

KB-3-1 = tested on: KB-3-1
Procedure, shortened: as §1

NIH3T3 = tested on: NIH3T3
Procedure, shortened: as §1

Measured: max response
On the % scale 0 is the no-effect control and ±100 the full control effect.

C=C(CCO[C@@H]1O[C@H](CO)[C@@H](O)[C@H](O)[C@H]1O)C(=O)O
inactive: CRL-7250 -12.8% | HEK293 -3.91% | HaCat | KB-3-1 | NIH3T3 -0.513%

C=C(C(=O)O)[C@@H]1CC[C@H](C)[C@@H]2CC(=O)C(C)=C2C1
inactive: CRL-7250 | HEK293 3.15% | HaCat -2.91% | KB-3-1 3.54% | NIH3T3

COC(=O)C1=CO[C@@H](O[C@@H]2O[C@H](CO)[C@@H](O)[C@H](O)[C@H]2O)[C@@H]2C(CO)=CC[C@H]12
inactive: CRL-7250 3.17% | HEK293 -17.4% | HaCat | KB-3-1 | NIH3T3 -0.343%

COC1OC(OC)C(O)(CCC2(C)C(C)CCC3(C)C2CC(O)C(O)C32CO2)C1O (stereo not given)
inactive: CRL-7250 -2.11% | HEK293 1.57% | HaCat | KB-3-1 5.15% | NIH3T3

O=C(O)c1ccncc1Nc1nn(CCN2CCC(F)(F)CC2)c2ccc(F)cc12
inactive: CRL-7250 -22.9% | HEK293 0.878% | HaCat | KB-3-1 9.77% | NIH3T3 1.4%

CC(C/C=C/C(C)(C)O)C1CCC(C)(O)C(O)C1 (stereo not given)
inactive: CRL-7250 | HEK293 2.47% | HaCat 0.0762% | KB-3-1 | NIH3T3

C=C(CC/C=C(\C)C(=O)O)C1(O)CC=C(C)CC1 (stereo not given)
inactive: CRL-7250 2.5% | HEK293 4.47% | HaCat | KB-3-1 | NIH3T3

O=C(O)c1ccc(NC(=O)[C@H](CC2CCCC2)n2cnc(C(F)(F)F)c2)nc1
inactive: CRL-7250 -11.6% | HEK293 -11% | HaCat | KB-3-1 | NIH3T3

CCCN(CCN1CCN(c2ccccc2OC)CC1)C1CCc2ncsc2C1 (stereo not given)
inactive: CRL-7250 -14.3% | HEK293 0.117% | HaCat -2.7% | KB-3-1 | NIH3T3

C[C@]1(O)CC[C@@H]2C(C(=O)O)=CO[C@@H](O[C@@H]3O[C@H](CO)[C@@H](O)[C@H](O)[C@H]3O)[C@@H]21
inactive: CRL-7250 -9.18% | HEK293 -5.73% | HaCat | KB-3-1 0.108% | NIH3T3 1.11%

NC(=O)c1ccc(F)c2c1C[C@@H](N(C1CCC1)C1CCC1)CO2
inactive: CRL-7250 | HEK293 -5.17% | HaCat | KB-3-1 4.79% | NIH3T3 3.88%

C/C=C(\C)C(=O)OC1C(C)C2(O)C3C=C(C)C(=O)C3CC(CO)=CC2C2C(C)(C)C12OC(C)=O (stereo not given)
inactive: CRL-7250 -31.4% | HEK293 -25.8% | HaCat 4.78% | KB-3-1 2.42% | NIH3T3

CC1(C)CC[C@]2(C(=O)O[C@@H]3O[C@H](CO)[C@@H](O)[C@H](O)[C@H]3O)CC[C@]3(C)C(=CCC4[C@@]5(C)CC[C@H](O[C@@H]6O[C@H](C(=O)O)[C@@H](O[C@@H]7O[C@H](CO)[C@@H](O)[C@H](O)[C@H]7O)[C@H](O)[C@H]6O[C@@H]6O[C@H](CO)[C@@H](O)[C@H](O)[C@H]6O)C(C)(C)C5CC[C@]43C)C2C1 (stereo not given in full)
inactive: CRL-7250 -7.32% | HEK293 -5.89% | HaCat | KB-3-1 9.55% | NIH3T3

C[C@]1(OC(=O)/C=C\c2ccc(O)cc2)C[C@@H](O)[C@]2(O)C=CO[C@@H](O[C@@H]3O[C@H](CO)[C@@H](O)[C@H](O)[C@H]3O)C12 (stereo not given in full)
inactive: CRL-7250 -13.5% | HEK293 -4.97% | HaCat -23.9% | KB-3-1 | NIH3T3

CC1OC(OC2C(OC(=O)[C@]34CCC(C)(C)C[C@H]3C3=CCC5[C@@]6(C)CC[C@H](OC7OC(C(=O)O)C(O)C(O)C7O)C(C)(C)C6CC[C@@]5(C)[C@]3(C)CC4O)OC(CO)C2O)C(O)C(O)C1OC1OCC(O)C(O)C1O (stereo not given in full)
inactive: CRL-7250 0.472% | HEK293 -8.42% | HaCat | KB-3-1 8.03% | NIH3T3 -0.0675%

C/C=C/C=C/C=C/C(=O)N(C)C(C(=O)NC(C)C(=O)N1CCCC1C(N)=O)C(C)C (stereo not given)
inactive: CRL-7250 -4.46% | HEK293 2.9% | HaCat | KB-3-1 | NIH3T3 0.323%

CC1(C)[C@H]2C[C@H](C/C=C\CCCC(=O)O)[C@@H](NC(=O)c3csc4ccc(O)cc34)[C@@H]1C2
inactive: CRL-7250 -1.76% | HEK293 4.16% | HaCat | KB-3-1 | NIH3T3

CC1(CO)CC(O)C2(C)CCC3(C)C(=CCC4C5(C=O)CCC(OC6OC(C(=O)O)C(O)C(O)C6OC6OC(C(=O)O)C(O)C(O)C6O)C(C)(C)C5CCC43C)C2C1 (stereo not given)
inactive: CRL-7250 | HEK293 -10.9% | HaCat | KB-3-1 | NIH3T3

C[C@H](O)C(O)(C(=O)OCc1ccccc1NC(=O)CCC(N)C(=O)O)[C@H](C)O (stereo not given in full)
inactive: CRL-7250 -7.85% | HEK293 -11.8% | HaCat | KB-3-1 | NIH3T3

CC1(O)CCC2C(C3C1CCC3(C)O)C2(C)C (stereo not given)
inactive: CRL-7250 3.06% | HEK293 0.939% | HaCat 2.93% | KB-3-1 7.36% | NIH3T3

CC(C)C1C(OC(=O)/C=C/c2ccccc2)CC2(C)OC2CCC2(C)OC2C1O (stereo not given)
inactive: CRL-7250 | HEK293 -5.07% | HaCat | KB-3-1 9.34% | NIH3T3 -5.79%

COc1cc(/C=C/C(=O)O[C@@H]2C[C@](O)(C(=O)O)C[C@@H](O)[C@H]2O)ccc1O
inactive: CRL-7250 -5.29% | HEK293 -0.759% | HaCat | KB-3-1 | NIH3T3 1.32%

COC(=O)[C@]1(C)CCC[C@@]2(C)C(=O)CC[C@H]3C(=O)C=C(CC[C@@H]21)C3O (stereo not given in full)
inactive: CRL-7250 -8.93% | HEK293 -5.09% | HaCat | KB-3-1 -0.869% | NIH3T3 1.41%

CC1C(O)C(O)C2C(C(=O)OCCc3ccc(O)cc3)=COC(O[C@@H]3O[C@H](CO)[C@@H](O)[C@H](O)[C@H]3O)C12 (stereo not given in full)
inactive: CRL-7250 | HEK293 -0.685% | HaCat | KB-3-1 -9.14% | NIH3T3 2.97%

CC1CC2OCC3(O)CCC(O)C(C14CC(c1ccoc1)OC4=O)C23CO (stereo not given)
inactive: CRL-7250 | HEK293 -3.58% | HaCat | KB-3-1 9.94% | NIH3T3

O=C(/C=C/c1ccc(O)cc1)OC[C@H]1O[C@@H](O/C(=C\c2ccccc2)C(=O)O)[C@H](O)[C@@H](O)[C@@H]1O
inactive: CRL-7250 | HEK293 -7.06% | HaCat | KB-3-1 | NIH3T3 4.52%

CC1(CO)CCCC2(C)C3COC(=O)C3=CC(O)C12 (stereo not given)
inactive: CRL-7250 1.03% | HEK293 -8.01% | HaCat -5.37% | KB-3-1 | NIH3T3

CC(C)=CCC/C(C)=C/CO[C@@H]1O[C@H](CO[C@@H]2OC[C@](O)(CO)[C@H]2O)[C@@H](O)[C@H](O)[C@H]1O
inactive: CRL-7250 2.57% | HEK293 -12.6% | HaCat | KB-3-1 | NIH3T3

O=C(Cn1c2ccccc2c2nc3n(c(=O)c21)CCS3)N1CCCC1
inactive: CRL-7250 | HEK293 -15.3% | HaCat | KB-3-1 | NIH3T3 1.74%

CC1(C)C=Cc2c(ccc3c2[N+]([O-])=C2C3(O)CC34NC(=O)C5(CCCN5C3=O)CC4C2(C)C)O1 (stereo not given)
inactive: CRL-7250 -1.3% | HEK293 -1.32% | HaCat -0.0821% | KB-3-1 | NIH3T3

Cc1ccc2[nH]c(=O)c(C3=NN(C(=O)CCC(=O)O)C(c4ccc(Br)cc4)C3)c(-c3ccccc3)c2c1 (stereo not given)
inactive: CRL-7250 0.735% | HEK293 1.24% | HaCat -0.37% | KB-3-1 4.72% | NIH3T3

C=Cc1cc2oc(-c3ccc(O)c(F)c3)nc2cc1O
inactive: CRL-7250 | HEK293 -3.32% | HaCat -11% | KB-3-1 | NIH3T3

COc1cc(Cc2cnc(N)nc2N)c(C(C)C)cc1OC
inactive: CRL-7250 -4.26% | HEK293 | HaCat -0.359% | KB-3-1 4.42% | NIH3T3 3.87%

Cn1cc(-c2c[nH]c3ncnc(N4CCOCC4)c23)cn1
inactive: CRL-7250 0.569% | HEK293 -23.9% | HaCat | KB-3-1 | NIH3T3
